# Laboratory results taken from PubChem BioAssay.
# Active and inactive are the calls of the source.
# Assays:
# [1] = test system: PRMT1 (protein arginine N-methyltransferase 1); experiment: PRMT1 binders on small-molecule microarrays, primary screen, biochemical, small-molecule microarray, 635 nm fluorescence (AID 1088); conditions: small-molecule microarray binding, higher = more signal;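 further: binding of Prmt1 protein to compounds spotted on small-molecule microarray slides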
# [2] = yeast growth modulation, basal conditions, primary screen, YJM789 clinical isolate, OD600, 24 h (AID 1089);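 further: growth of clinical yeast isolate S. cerevisiae YJM 789 seeded 1000 cells per well; test concentration not given here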; conditions: S. cerevisiae YJM789 growth, higher = more signal, called active from +8 up or from −8 down
# [3] = fission yeast growth modulation, primary screen, strain 972, OD600, 24 h, no modulator (AID 1090);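 further: basal condition with compound alone and no growth modifier present; test concentration not given here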; conditions: S. pombe 972 growth, higher = more signal, called active from +8 up or from −8 down
# [4] = S. cerevisiae growth modulation with rapamycin, primary screen, strain BY4716, OD600, 96 h (AID 1091); conditions: higher = more signal, called active from +8 up or from −8 down; further: test concentration not given here
# [5] = target: Torsin-1A-interacting protein 2 (Homo sapiens) (UniProt Q8NFQ8); experiment: LULL1 binders on small-molecule microarray, primary screen, cell lysate, human LULL1 lysate, 635/667 nm fluorescence (AID 1092); conditions: hLULL1 lysate binding, 635 nm fluorescence, higher = more signal;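 further: probe is lysate of COS7 cells overexpressing human LULL1; score merges per-feature 667 nm fluorescence with signal-to-noise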
# [6] = E. coli growth modulation, two-sided OD650, primary screen, E. coli filamentation project, strain DRC41, 24 h (AID 1093); conditions: OD650, 24 h, higher = more signal, called active from +8 up or from −8 down;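 further: MC1000 strain lacking acrAB efflux and sulA so SOS filamentation is blocked; test concentration not given here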
# [7] = small-molecule microarray binders of probe aLefty2, primary screen, biochemical, biotinylated probe, 635/667 nm fluorescence (AID 1094); conditions: higher = more signal;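 further: score merges spot fluorescence near 667 nm with spot signal-to-noise ratio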
# [8] = test system: Noggin (protein binding on small-molecule microarray); experiment: Noggin binders on small-molecule microarray, primary screen, biochemical, 635/667 nm fluorescence (AID 1095); conditions: 635 nm fluorescence, higher = more signal;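 further: score merges 667 nm feature fluorescence with signal to noise over triplicate slides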
# [9] = target: Neurogenic locus notch homolog protein 3 (Homo sapiens) (UniProt Q9UM47); experiment: NOTCH3 binders on small-molecule microarray, primary screen, biochemical, 635/667 nm fluorescence (AID 1096); conditions: NOTCH3 binding, 635 nm fluorescence, higher = more signal
# [10] = small-molecule microarray binders of probe aEGFR, primary screen, biochemical, biotinylated probe, 635/667 nm fluorescence (AID 1097); conditions: higher = more signal;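 further: probe is a biotinylated anti-EGFR antibody binding compounds printed on slides; score combines fluorescence near 667 nm and signal to noise of each spot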
# [11] = test system: Plasmodium falciparum Sir2 (PF13_0152, Sir2A); experiment: pfSir2 binders on small-molecule microarrays, primary screen, biochemical, small-molecule microarray, 635 nm fluorescence (AID 1098); conditions: small-molecule microarray binding, fluorescence 635 nm; higher = more signal;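 further: score merges spot fluorescence intensity with its signal-to-noise ratio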
# [12] = small-molecule microarray binders of probe aDKK1, primary screen, biochemical, biotinylated probe, 635/667 nm fluorescence (AID 1099); conditions: higher = more signal;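 further: score merges 667nm spot fluorescence with signal to noise across triplicate slides; reference of the scale not given here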
# [13] = small-molecule microarray binders of probe aCHRDL2, primary screen, biochemical, biotinylated probe, 635/667 nm fluorescence (AID 1100); conditions: higher = more signal
# [14] = splicing luciferase reporter signal modulators, primary screen, spliceosome inhibition project, cell-based, HEK293, splice +/- reporter (AID 1101); conditions: luminescence, 24 h, higher = more signal, called active from +8 up or from −8 down;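 further: HEK293 cells carrying a splicing-competent luciferase reporter gene; test concentration not given here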
# [15] = target: Fibroblast growth factor 10 (Homo sapiens) (UniProt O15520); experiment: FGF10 binders on small-molecule microarrays, primary screen, biochemical, small-molecule microarray, 635 nm fluorescence (AID 1102); conditions: FGF10 binding, fluorescence 635 nm, higher = more signal
# [16] = test system: glycogen synthase kinase-3 (GSK3A per assay name; protocol says GSK3B); experiment: GSK3 binders on small-molecule microarrays, primary screen, biochemical, small-molecule microarray, 635 nm fluorescence, GSK3A (AID 1103); conditions: small-molecule microarray binding, fluorescence 635 nm; higher = more signal; further: the record names both GSK3A and GSK3B
# [17] = target: Epidermal growth factor receptor (Homo sapiens) (UniProt P00533); experiment: EGFR binders on small-molecule microarrays, primary screen, biochemical, small-molecule microarray, 635 nm fluorescence (AID 1104); conditions: EGFR binding, higher = more signal;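 further: score merges 667 nm emission intensity with spot signal to noise over triplicate slides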
# [18] = target: Follistatin-related protein 3 (Homo sapiens) (UniProt O95633); experiment: FSTL3 binders on small-molecule microarrays, primary screen, biochemical, small-molecule microarray, 635 nm fluorescence (AID 1105); conditions: FSTL3 binding, higher = more signal;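 further: score merges emission near 667 nm and signal to noise per printed spot across three slides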
# [19] = target: Dickkopf-related protein 1 (Homo sapiens) (UniProt O94907); experiment: DKK1 binders on small-molecule microarrays, primary screen, biochemical, small-molecule microarray, 635 nm fluorescence scan (AID 1106); conditions: DKK1 binding, higher = more signal;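 further: score merges emission near 667 nm with signal to noise over three replicate slides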
# [20] = test system: Inhibin beta A chain (activin A); experiment: INHBA (activin A) binders on microarrays, primary screen, biochemical, small-molecule microarray, 635 nm fluorescence scan (AID 1107); conditions: small-molecule microarray binding, higher = more signal;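 further: mouse activin A protein probed at 4.33 µg/mL on printed slides; score merges bound-protein fluorescence near 667 nm with spot signal-to-noise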
# Epidermal growth factor receptor (Homo sapiens), sequence (P00533 whole entry, looked up): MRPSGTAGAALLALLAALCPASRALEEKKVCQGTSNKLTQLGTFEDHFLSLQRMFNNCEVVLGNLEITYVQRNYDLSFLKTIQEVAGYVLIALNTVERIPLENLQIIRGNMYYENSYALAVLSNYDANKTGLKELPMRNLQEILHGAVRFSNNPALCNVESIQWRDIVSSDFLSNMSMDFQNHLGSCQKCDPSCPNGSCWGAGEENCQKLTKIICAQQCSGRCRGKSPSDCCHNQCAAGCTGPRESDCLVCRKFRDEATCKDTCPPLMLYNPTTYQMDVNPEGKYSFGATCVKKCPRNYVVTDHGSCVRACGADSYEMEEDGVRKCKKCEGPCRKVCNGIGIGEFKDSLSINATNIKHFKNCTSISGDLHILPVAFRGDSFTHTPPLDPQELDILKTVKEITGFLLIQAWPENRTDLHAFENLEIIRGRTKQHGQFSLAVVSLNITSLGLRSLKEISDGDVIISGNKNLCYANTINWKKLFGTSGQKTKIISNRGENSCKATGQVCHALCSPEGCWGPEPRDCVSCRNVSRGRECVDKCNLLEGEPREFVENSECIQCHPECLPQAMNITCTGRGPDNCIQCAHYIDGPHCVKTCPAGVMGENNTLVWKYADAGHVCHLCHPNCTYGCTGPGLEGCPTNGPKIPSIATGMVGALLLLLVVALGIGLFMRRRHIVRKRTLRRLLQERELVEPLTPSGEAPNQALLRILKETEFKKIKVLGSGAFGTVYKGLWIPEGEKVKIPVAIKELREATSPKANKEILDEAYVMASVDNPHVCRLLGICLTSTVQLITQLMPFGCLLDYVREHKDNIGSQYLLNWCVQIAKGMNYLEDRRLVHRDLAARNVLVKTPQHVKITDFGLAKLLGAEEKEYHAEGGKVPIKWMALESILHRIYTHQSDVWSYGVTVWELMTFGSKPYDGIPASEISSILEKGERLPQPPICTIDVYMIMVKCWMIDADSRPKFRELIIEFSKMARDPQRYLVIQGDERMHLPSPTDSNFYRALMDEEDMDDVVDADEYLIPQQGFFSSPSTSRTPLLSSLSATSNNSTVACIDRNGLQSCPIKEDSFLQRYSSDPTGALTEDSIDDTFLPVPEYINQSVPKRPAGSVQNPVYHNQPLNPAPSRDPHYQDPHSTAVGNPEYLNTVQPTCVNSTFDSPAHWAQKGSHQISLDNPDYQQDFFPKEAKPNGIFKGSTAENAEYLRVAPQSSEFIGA
# Dickkopf-related protein 1 (Homo sapiens), sequence (O94907 whole entry, looked up): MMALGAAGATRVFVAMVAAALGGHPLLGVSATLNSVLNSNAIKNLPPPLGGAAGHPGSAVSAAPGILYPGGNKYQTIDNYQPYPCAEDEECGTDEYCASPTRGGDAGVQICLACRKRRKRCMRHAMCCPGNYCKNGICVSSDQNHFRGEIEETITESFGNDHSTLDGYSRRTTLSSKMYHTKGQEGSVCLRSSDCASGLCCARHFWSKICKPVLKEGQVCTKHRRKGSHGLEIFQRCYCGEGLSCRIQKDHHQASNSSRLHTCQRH
# Fibroblast growth factor 10 (Homo sapiens), sequence (O15520 whole entry, looked up): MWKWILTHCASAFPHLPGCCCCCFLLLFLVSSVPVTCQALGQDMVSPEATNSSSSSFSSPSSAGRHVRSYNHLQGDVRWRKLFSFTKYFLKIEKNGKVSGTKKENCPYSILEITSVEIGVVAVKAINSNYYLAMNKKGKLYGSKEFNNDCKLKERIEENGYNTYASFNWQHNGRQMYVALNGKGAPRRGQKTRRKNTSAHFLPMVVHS
# Follistatin-related protein 3 (Homo sapiens), sequence (O95633 whole entry, looked up): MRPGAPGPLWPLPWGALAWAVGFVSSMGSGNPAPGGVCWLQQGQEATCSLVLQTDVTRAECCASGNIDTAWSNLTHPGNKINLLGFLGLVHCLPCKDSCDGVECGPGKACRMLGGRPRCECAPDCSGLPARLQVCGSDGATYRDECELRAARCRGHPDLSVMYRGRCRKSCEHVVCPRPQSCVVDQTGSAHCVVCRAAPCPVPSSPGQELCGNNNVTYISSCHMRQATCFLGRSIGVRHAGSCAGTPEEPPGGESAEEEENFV
# Neurogenic locus notch homolog protein 3 (Homo sapiens), sequence (Q9UM47 whole entry, looked up): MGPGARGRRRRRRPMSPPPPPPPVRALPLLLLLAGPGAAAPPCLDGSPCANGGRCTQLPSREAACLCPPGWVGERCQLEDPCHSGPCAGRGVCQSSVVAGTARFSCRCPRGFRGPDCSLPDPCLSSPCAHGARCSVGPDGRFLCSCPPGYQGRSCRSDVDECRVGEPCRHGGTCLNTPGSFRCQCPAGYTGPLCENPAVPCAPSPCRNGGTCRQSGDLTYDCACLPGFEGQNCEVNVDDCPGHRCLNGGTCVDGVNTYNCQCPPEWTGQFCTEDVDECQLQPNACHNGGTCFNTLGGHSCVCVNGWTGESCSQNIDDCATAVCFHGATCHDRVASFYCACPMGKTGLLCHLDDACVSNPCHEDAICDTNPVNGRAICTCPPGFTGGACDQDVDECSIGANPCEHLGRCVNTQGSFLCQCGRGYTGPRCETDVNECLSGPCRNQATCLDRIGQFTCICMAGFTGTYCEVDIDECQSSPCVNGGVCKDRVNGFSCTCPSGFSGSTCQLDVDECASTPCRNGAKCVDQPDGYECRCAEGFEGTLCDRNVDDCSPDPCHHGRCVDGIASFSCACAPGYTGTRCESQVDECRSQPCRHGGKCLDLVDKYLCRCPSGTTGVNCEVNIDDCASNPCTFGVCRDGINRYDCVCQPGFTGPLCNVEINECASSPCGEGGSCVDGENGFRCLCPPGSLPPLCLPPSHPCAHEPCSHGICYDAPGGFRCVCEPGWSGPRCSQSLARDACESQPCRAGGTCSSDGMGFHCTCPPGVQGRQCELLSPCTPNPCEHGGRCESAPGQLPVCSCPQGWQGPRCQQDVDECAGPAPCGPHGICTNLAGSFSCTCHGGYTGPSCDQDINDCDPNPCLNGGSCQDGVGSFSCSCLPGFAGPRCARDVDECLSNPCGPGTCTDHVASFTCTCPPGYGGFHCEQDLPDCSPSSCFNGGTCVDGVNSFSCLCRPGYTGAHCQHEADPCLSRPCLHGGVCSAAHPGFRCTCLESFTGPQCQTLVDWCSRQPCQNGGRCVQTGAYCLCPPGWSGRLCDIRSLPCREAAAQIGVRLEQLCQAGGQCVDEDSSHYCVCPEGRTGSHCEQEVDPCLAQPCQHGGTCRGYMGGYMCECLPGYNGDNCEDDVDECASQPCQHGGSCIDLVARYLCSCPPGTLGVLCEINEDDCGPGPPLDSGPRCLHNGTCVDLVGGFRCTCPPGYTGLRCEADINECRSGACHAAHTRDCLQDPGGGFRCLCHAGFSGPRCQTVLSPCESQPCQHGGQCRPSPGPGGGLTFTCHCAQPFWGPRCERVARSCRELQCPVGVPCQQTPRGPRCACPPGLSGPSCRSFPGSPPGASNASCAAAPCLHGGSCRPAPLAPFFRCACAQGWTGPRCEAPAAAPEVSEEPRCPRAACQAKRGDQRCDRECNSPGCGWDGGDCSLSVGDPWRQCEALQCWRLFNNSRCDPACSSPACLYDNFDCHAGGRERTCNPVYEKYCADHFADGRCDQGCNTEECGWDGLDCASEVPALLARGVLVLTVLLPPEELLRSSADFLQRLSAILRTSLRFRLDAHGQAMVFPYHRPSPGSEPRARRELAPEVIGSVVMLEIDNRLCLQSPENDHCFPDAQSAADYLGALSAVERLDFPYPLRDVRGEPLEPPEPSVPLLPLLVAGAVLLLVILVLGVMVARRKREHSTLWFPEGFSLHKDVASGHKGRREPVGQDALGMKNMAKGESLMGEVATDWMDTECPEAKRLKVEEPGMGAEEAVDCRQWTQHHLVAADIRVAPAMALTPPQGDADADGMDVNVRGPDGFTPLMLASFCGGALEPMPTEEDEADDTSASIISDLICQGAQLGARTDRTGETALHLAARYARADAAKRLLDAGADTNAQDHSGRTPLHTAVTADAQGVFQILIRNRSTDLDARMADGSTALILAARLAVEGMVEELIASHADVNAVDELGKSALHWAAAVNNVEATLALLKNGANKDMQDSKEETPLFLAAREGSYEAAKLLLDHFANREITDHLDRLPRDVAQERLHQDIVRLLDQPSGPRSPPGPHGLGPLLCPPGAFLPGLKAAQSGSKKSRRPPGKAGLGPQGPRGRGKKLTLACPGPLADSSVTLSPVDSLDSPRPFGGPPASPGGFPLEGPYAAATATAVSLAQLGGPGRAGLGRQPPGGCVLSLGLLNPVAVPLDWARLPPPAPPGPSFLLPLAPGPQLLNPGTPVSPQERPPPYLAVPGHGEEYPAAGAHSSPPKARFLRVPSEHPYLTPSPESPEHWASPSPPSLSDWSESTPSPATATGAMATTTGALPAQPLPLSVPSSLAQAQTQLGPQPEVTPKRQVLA
# Torsin-1A-interacting protein 2 (Homo sapiens), sequence (Q8NFQ8 whole entry, looked up): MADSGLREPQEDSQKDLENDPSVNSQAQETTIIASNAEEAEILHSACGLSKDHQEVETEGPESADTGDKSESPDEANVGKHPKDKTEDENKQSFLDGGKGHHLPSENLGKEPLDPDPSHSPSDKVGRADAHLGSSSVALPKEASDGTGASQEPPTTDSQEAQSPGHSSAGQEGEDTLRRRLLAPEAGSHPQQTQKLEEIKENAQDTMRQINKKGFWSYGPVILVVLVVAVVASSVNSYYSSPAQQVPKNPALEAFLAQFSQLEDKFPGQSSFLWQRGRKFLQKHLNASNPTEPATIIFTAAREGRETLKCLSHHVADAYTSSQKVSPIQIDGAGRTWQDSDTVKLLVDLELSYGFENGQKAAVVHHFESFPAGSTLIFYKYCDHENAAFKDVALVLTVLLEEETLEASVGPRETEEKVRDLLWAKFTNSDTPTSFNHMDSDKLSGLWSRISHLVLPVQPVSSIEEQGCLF
SMILES,composite z-score [1],z-score [2],z-score [3],z-score [4],composite z-score [5],z-score [6],composite z-score [7],composite z-score [8],composite z-score [9],composite z-score [10],composite z-score [11],composite z-score [12],composite z-score [13],z-score [14],composite z-score [15],composite z-score [16],composite z-score [17],composite z-score [18],composite z-score [19],composite z-score [20]
COc1ccc(NN2C(C(O)c3ccc([N+](=O)[O-])cc3)C=CC3C(=O)N(C4CCCCC4)C(=O)C32)cc1 (stereo not given),0.849,0.346 (inactive),0.811 (inactive),0.572 (inactive),2.69,-0.103 (inactive),0.192,-0.0162,1.09,-0.143,0.562,0.627,0.879,0.393 (inactive),0.355,0.909,-0.188,0.73,-0.281,0.921
C=CCNC(=O)[C@@H]1[C@H]2C(=O)O[C@H](c3ccccc3)[C@H](c3ccccc3)N2[C@H](c2ccc(OCCO)cc2)[C@@]12C(=O)Nc1ccc(C#Cc3ccc(OC)cc3)cc12,1.55,2.34 (inactive),0.961 (inactive),4.49 (inactive),2.48,0.838 (inactive),0.182,1.22,1.08,0.116,1.28,0.707,0.792,-0.476 (inactive),0.939,1.29,0.641,1.25,1.07,0.746
CCOC(=O)C[C@H]1[C@H](OC(=O)c2ccc(C(=O)c3ccccc3)cc2)[C@@H](NC(=O)c2ccc(-c3ccccc3)cc2)c2cc(OCCCO)ccc2N1C(=O)c1ccccc1,1.36,-0.575 (inactive),-0.34 (inactive),-0.169 (inactive),1.45,-0.83 (inactive),-0.221,0.421,1.03,0.0911,0.82,-0.222,-0.387,0.475 (inactive),0.994,0.477,0.515,0.723,0.321,-0.144
COCCCN1C(=O)[C@@]2(c3ccc([N+](=O)[O-])cc3)CC(=O)N(C3CCCCC3)[C@@H]2c2ccc(CO)cc21,0.996,0.134 (inactive),0.734 (inactive),-1.35 (inactive),-0.701,0.56 (inactive),-0.0782,0.549,-0.37,-0.128,0.555,-0.24,-0.319,-0.237 (inactive),0.301,0.237,-0.0732,0.593,0.3,0.717
COCCOC(=O)N1C(=O)[C@@]2(c3cc(C#Cc4ccc(OC)cc4)ccc31)[C@H](C(N)=O)[C@H]1C(=O)O[C@H](c3ccccc3)[C@H](c3ccccc3)N1[C@@H]2c1ccccc1OCCO,1.54,1.05 (inactive),0.649 (inactive),3.72 (inactive),2.33,0.071 (inactive),0.306,1.55,1.08,0.245,1.48,0.714,0.634,-0.265 (inactive),1.12,1.21,0.824,0.93,0.705,0.312
CC(C)C[C@@H]1NC(=O)[C@H]2C[C@@H](C(=O)NCCCCCCN)[C@@H](c3ccc(O)cc3)N2C1=O,1.17,-0.582 (inactive),-0.464 (inactive),-0.283 (inactive),2.32,-0.11 (inactive),0.679,0.696,0.529,0.125,1.59,1.06,0.808,0.823 (inactive),0.23,0.247,0.106,0.69,0.731,1.23
COCCn1c(C(=O)N2CCCC2)cc2c1C[C@H]1CN(C(=O)c3ccccc3)[C@@](Cc3ccc(F)cc3)(C(=O)OC)[C@@H]21,1.12,-0.339 (inactive),0.0582 (inactive),-0.0799 (inactive),3.84,-0.191 (inactive),0.166,0.126,0.583,0.0843,1.17,0.418,0.43,-0.604 (inactive),-0.149,1.31,0.291,0.664,0.131,0.593
CCOC(=O)[C@H]1C/C=C/C[C@H](C(=O)OCC)C(=O)O[C@H]2[C@@H](OC)O[C@H](CO)[C@@H](OC(=O)Nc3ccc(C#N)cc3)[C@@H]2OC1=O,0.595,-1.87 (inactive),-1.11 (inactive),32.1 (active),2.36,1.92 (inactive),-0.162,0.0435,0.466,-0.382,0.859,-0.114,0.0682,-2.6 (inactive),0.322,-0.0841,-0.226,0.413,-0.255,0.189
CN1C2C=C(CCCO)C(C3C(=O)N(C(N)=O)C(=O)C32)C1c1ccc(CN2CCCC2)cc1 (stereo not given),-0.378,-1.64 (inactive),0.715 (inactive),-0.55 (inactive),-0.736,0.194 (inactive),-0.253,-0.354,-0.615,-0.242,-0.323,-0.284,-0.257,-0.0848 (inactive),-0.367,-0.563,-0.376,-0.658,-0.544,-0.751
